# Screen size: about 320,000 compounds; about 2,100 (0.66%) were called active. About 53% were inconclusive and are not listed. Calls follow the shape of the dose curve; as a rule, active = well fitted inhibition curve with a large enough effect in the signal ratio, with a control signal flat (not every such curve was filed as active); inconclusive = small, poorly fitted or top-dose-only effect, or effect the other way, or a change in a side signal; inactive = flat fitted curve, though single readings scatter; the % refers to the signal ratio. The full list was thinned out, with actives kept by preference.
# Experiment: qHTS Assay for Lipid Storage Modulators in Drosophila S3 Cells;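 as to cell number change: cells counted by Cell Tracker Red CMTPX staining in the red channel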; as to lipid storage change, negative = inhibition: % is scaled to controls: 0 for no effect and ±100 for the full control effect
# Conditions: BODIPY lipid droplet fluorescence, 18-24 h, cells fed with added oleic acid; cell number change: measured here: cell count max response; series mostly up to 46.1 µM; lipid storage change, negative = inhibition: at the top concentration
# Outline: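 Drosophila S3 cells loaded with oleic acid (400 uM, as added) and compounds at several concentrations; lipid droplets imaged by 488-nm laser-scanning cytometry, 500–530 nm intensity and object ratio to cell channel. Percent activity normalized to 20 uM Triacsin C.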
# Potency is read from the fitted curve at half-maximal effect.
SMILES,"lipid storage change, negative = inhibition",cell number change,Potency,outcome
CN1C(C(=O)Nc2ccc(F)cc2F)=CC(c2cccs2)=NS1(=O)=O,-7.04% (inactive),-0.288%,–,–
COc1ccc(N(C)S(=O)(=O)c2cccc(C(=O)Nc3nc(C)c(C(C)=O)s3)c2)cc1,–,–,1.16 µM (active),–
O=C(c1c(F)cccc1F)N1CCCC1,0.776% (inactive),7.6%,–,–
Cc1cc(C)n(-c2nnc(C)c(=O)[nH]2)n1,–,–,–,inactive
Cc1cccc(NC(=O)CCN2CCCCC2)c1,10.7% (inactive),8.73%,–,–
Cc1c(C(=O)OCC(=O)NCc2ccco2)oc2ccccc12,6.66% (inactive),-15.4%,–,–
CCOC(=O)c1sc(NC(C)=O)nc1C,–,–,–,inactive
COc1ccc(N2CCN(C(=S)Nc3ccc(C)cc3)CC2)cc1,6.03% (inactive),11.6%,–,–
O=C(NNc1c2ccccc2nc2ccccc12)c1ccc(O)cc1,–,-16.9%,16.4 µM (active),–
O=C(CN1CCN(S(=O)(=O)c2ccc3ccccc3c2)CC1)Nc1ccc(N2CCOCC2)cc1,4.39% (inactive),-8.53%,–,–
Cc1nc2ccccc2n1Cc1ccccc1,-4.71% (inactive),-17%,–,–
CCOC(=O)C1CCN(CCC(=O)Nc2ccc(Br)c(C)c2)CC1,-7.09% (inactive),0.794%,–,–
COc1cccc(NC(=O)CSc2nnnn2C2CCCC2)c1,–,-5.13%,8.2 µM (active),–
Cc1ccsc1/C=C/c1n[nH]c(=O)c(C#N)c1C,–,22.2%,–,inactive
CCSc1nc(-c2ccccc2)c2cc(Cl)ccc2n1,2.19% (inactive),-8.68%,–,–
COc1ccc(-c2nnc(-c3ccc(Br)o3)o2)cc1OC,21.7% (inactive),2.37%,–,–
NC(=O)C1=C[C@@H](c2coc3ccccc3c2=O)C[C@@H](OCc2ccc(CO)cc2)O1,12.2% (inactive),16%,–,–
COc1ccc(CN2c3cc(S(=O)(=O)N4CCOCC4)ccc3N3CCCC32)cc1 (stereo not given),–,1.21%,16.4 µM (active),–
Cc1ccc(NC(=O)CSc2ccc3nnc(-c4cccnc4)n3n2)cc1,-24.5% (inactive),-9.27%,–,–
CCN(CC)C(=O)c1oc2ccc(S(=O)(=O)N3CC(C)CC(C)C3)cc2c1C (stereo not given),–,13.1%,0.58 µM (active),–
COC(=O)c1ccc(CN2CCC(CO)(Cc3cccc(OC)c3)CC2)cc1,12.4% (inactive),1.63%,–,–
COc1ccc(C(CCN2CCCC(C)C2)c2c(OC)cc(OC)c3c(C)cc(=O)oc23)cc1 (stereo not given),0.351% (inactive),7.77%,–,–
COc1ccc(CCNC(=O)C2CCN(c3nccc(C)n3)CC2)cc1,13.8% (inactive),5.66%,–,–

SMILES,"lipid storage change, negative = inhibition",cell number change,Potency,outcome
Cc1cc(C(=O)N2CCCC(C(=O)c3ccc4ccccc4c3)C2)nn1C (stereo not given),1.31% (inactive),11.4%,–,–
COc1ccc(NC(=O)CSc2nnnn2C2CCCC2)cc1,15% (inactive),9.25%,–,–
COC(=O)c1cc(OC)c(OC)c(OC)c1N,–,7.54%,–,inactive
COc1cc(C(=O)Nc2cc(-c3cn4cccnc4n3)ccc2C)cc(OC)c1OC,9.88% (inactive),-3.97%,–,–
CCOC(=O)C1(Cc2ccc(Cl)cc2)CCN(C(=O)c2cc(C)nc(C)n2)CC1,0.881% (inactive),-4.86%,–,–
CC(C)(C)OC(=O)CN1C(=O)S/C(=C\c2ccc(-c3cccc(C(=O)O)c3)o2)C1=O,-14.2% (inactive),2.36%,–,–
CC(C)CC(=O)Nc1ccc(C(=O)CN2CCC(C)CC2)cc1,6.1% (inactive),11.5%,–,–
COc1ccccc1CCC(=O)N1CCC(n2nccc2NC(=O)CC(C)C)CC1,-24.1% (inactive),-2.79%,–,–
COCc1nnc(NS(=O)(=O)c2ccc([N+](=O)[O-])cc2)s1,–,7.28%,25.9 µM (active),–
NC(=O)c1nsc(C(=O)N(CC(=O)NC2CCCC2)c2cnc3ccccc3c2)c1N,-11% (inactive),-18%,–,–
CC(NC(=O)COC(=O)CNC(=O)c1ccc(-c2ccccc2)cc1)c1ccccc1 (stereo not given),1.51% (inactive),0.973%,–,–
Cc1c(C(=O)N2CCCC2)sc(NC(=O)c2ccco2)c1C#N,-12.4% (inactive),-19.3%,–,–
S=C1NCCOCCOCCOCCN1,-10.2% (inactive),-10.7%,–,–
COc1ccc(NC(=O)Nc2nnc(-c3ccco3)s2)cc1,-13.5% (inactive),3.5%,–,–
O=C(Cc1ccccc1)NC1CCN(C(=O)NCc2ccccc2)CC1,-20.6% (inactive),-0.661%,–,–
O=C(Nc1nncs1)c1ccc2c(c1)OCO2,–,11.7%,4.61 µM (active),–
COc1cccc(-c2nc(-c3ccccn3)no2)c1,4.98% (inactive),-6.27%,–,–
CCCC1(C(=O)OCC)NC(c2ccc(N(C)C)cc2)C2C(=O)N(c3ccc4c(c3)OCCO4)C(=O)C21 (stereo not given),-5.4% (inactive),7.42%,–,–
CCOC(=O)c1c(NC(=O)c2ccc(C)cc2)sc2c1CC(C)(C)NC2(C)C,-18.8% (inactive),-1.96%,–,–
CCOC(=O)C1CCN(CC(=O)c2c(C)[nH]c3ccccc23)CC1,–,–,–,inactive
NCc1cc2c3c(c1)CCCN3CCC2,0.546% (inactive),–,–,–
Cc1ccc(NC2SC(=O)N(CC(=O)O)C2=O)cc1 (stereo not given),–,-7.73%,23.1 µM (active),–
Cc1ccc(-n2ncc(C(=O)NC3CC3)c2C2CCN(C(=O)OC(C)(C)C)CC2)cc1,-3.19% (inactive),-12.2%,–,–

SMILES,"lipid storage change, negative = inhibition",cell number change,Potency,outcome
CC1(C)CC(=O)C=C(Nc2ccc(S(N)(=O)=O)cc2)C1,0.606% (inactive),5.75%,–,–
Cc1ccc2[nH]c(=O)c(CN(CCCN(C)C)C(=S)NCCc3ccccc3)cc2c1,-2.53% (inactive),-4.82%,–,–
Cc1c(N=Cc2ccccn2)c(=O)n(-c2ccccc2)n1C,–,-11.2%,16.4 µM (active),–
O=C(Nc1ccc(S(=O)(=O)N2CCCCC2)cc1)C1CC1,11.8% (inactive),19.3%,–,–
CCOC(=O)C1CCN(Cc2ccc(OC)c(OCc3ccccc3)c2)CC1,-14.2% (inactive),-8.13%,–,–
COc1ccc(C(=O)CSc2nnc(CNC(=O)c3ccccc3F)n2C)cc1OC,-9.91% (inactive),0.87%,–,–
Nc1c(C(=O)NCCc2ccccc2)nnn1Cc1ccc(Br)cc1F,6.34% (inactive),2.88%,–,–
CCCCCNC(=O)c1cccnc1SCC(=O)Nc1ccccc1OC,6.16% (inactive),-0.809%,–,–
COc1ccc(C2C3=C(CC(C)(C)CC3=O)N(CC(=O)O)C3=C2C(=O)CC(C)(C)C3)cc1OC,2.8% (inactive),-17.9%,–,–
COc1ccc(CCNC(=O)COc2ccc(S(=O)(=O)NC3CCCCC3)cc2Cl)cc1OC,–,-27.7%,8.2 µM (active),–
COC(=O)c1c(C)[nH]c(C(=O)CN2C(=O)NC3(CCOc4ccccc43)C2=O)c1C (stereo not given),20.8% (inactive),-21.7%,–,–
C=CCNC(=S)NNC(=O)C(CCCC)CC(O)COCC(C)C (stereo not given),7.02% (inactive),6.35%,–,–
COc1ccc(N2CCCC2)c(NC(=O)c2ccc([N+](=O)[O-])o2)c1,–,16.1%,10.3 µM (active),–
O=C1Nc2ccc(Cl)cc2C(C#CC2CC2)(C(F)(F)F)O1 (stereo not given),–,-25.6%,9.2 µM (active),–
FC(F)(F)c1cc(C(F)(F)F)c2ccc(N3CCOCC3)nc2n1,1.42% (inactive),4.12%,–,–
CCN(C(=O)COC(=O)CCOc1ccccc1)c1c(N)n(Cc2ccccc2)c(=O)[nH]c1=O,6.7% (inactive),3.61%,–,–
CS(=O)(=O)N(CC(=O)Nc1cccc([N+](=O)[O-])c1)c1cccc(F)c1,26% (inactive),-2.63%,–,–
CCN1C(=O)N(c2ccc(C(C)=O)cc2)S(=O)(=O)c2ccccc21,20.2% (inactive),7.75%,–,–
COc1cccc(NC(=O)CSc2nnc3cc(C)nc(N)n23)c1,17.2% (inactive),-13.7%,–,–
O=C(O)COc1c(-c2ccccc2)oc2ccccc2c1=O,–,10.5%,23.1 µM (active),–
COc1ccc(CC2(CO)CCN(C(C)Cc3ccc(Cl)cc3)CC2)cc1 (stereo not given),-5.1% (inactive),-1.88%,–,–
O=C(CSc1ccc([N+](=O)[O-])cn1)Nc1nccs1,–,2.83%,18.4 µM (active),–
COC(=O)CCN(C(=O)c1ccc(OC(C)=O)cc1)c1ccccn1,2.15% (inactive),6.03%,–,–

SMILES,"lipid storage change, negative = inhibition",cell number change,Potency,outcome
COc1ccc(Nc2nnc(-c3ccc(O)cc3)c3ccccc23)cc1,–,–,–,inactive
COc1ccc(CNC(=O)CN2C(=O)NC(C)(c3ccc(C(C)(C)C)cc3)C2=O)cc1 (stereo not given),2.76% (inactive),5.69%,–,–
CC(C)N(C(=O)CSc1nnc(NC(=O)c2cccs2)s1)C(C)C,-9.8% (inactive),-20.6%,–,–
Cc1cccc(C)c1NC(=O)CNC(=O)C1CCCN(C(=O)c2ccc(Cl)cc2)C1 (stereo not given),10.7% (inactive),1.48%,–,–
Cc1cc2c(cc1S(=O)(=O)Nc1cccc(C)c1C)n(C)c(=O)c(=O)n2C,–,-26.2%,9.2 µM (active),–
CC(C)Cc1nnc(NC(=O)C2=COCCO2)s1,3.82% (inactive),-9.23%,–,–
O=C(NCCc1cnn(-c2ccccc2)c1)c1cc(COc2c(F)cccc2F)on1,15.2% (inactive),0.269%,–,–
Cc1csc(NC(=O)CCS(=O)(=O)c2ccc(Br)cc2)n1,–,–,–,inactive
CCOc1c2c(nc3ccc(Cl)cc13)CCC2,6.62% (inactive),8.32%,–,–
Cc1ccc(Nc2nc(N)nc(CN3CCN(C)CC3)n2)cc1,–,-12%,25.9 µM (active),–
Cn1c(=O)c2c(nc(NCc3ccco3)n2CC(O)CO)n(C)c1=O (stereo not given),-6.18% (inactive),9.76%,–,–
CSc1ccc(CCNC(=O)CN2C(=O)CCSc3ccccc32)cc1,4.79% (inactive),2.42%,–,–
COc1ccccc1NC(=O)C1CCCN(S(=O)(=O)c2ccccc2)C1 (stereo not given),–,-11%,5.8 µM (active),–
Cc1ccc2[nH]c3c(c2c1)CCN1C(=O)OC(C)(C)C31C (stereo not given),-5.19% (inactive),-17.1%,–,–
COc1ccc(C)cc1NC(=O)C1CCCN(S(=O)(=O)c2cccc3nonc23)C1 (stereo not given),18.1% (inactive),–,–,–
c1ccc(NC(=NCc2ccco2)c2ccccc2)cc1,-0.489% (inactive),0.492%,–,–
Cc1csc(NC(=O)CSc2ncnc3ccccc23)n1,25.2% (inactive),-0.862%,–,–
CCS(=O)(=O)c1ncc(Cl)c(C(=O)Nc2ccc(S(=O)(=O)N3CCC(C)CC3)cc2)n1,–,-22.6%,1.3 µM (active),–
O=C(c1ccccc1Cl)N1CCSCC1,-5.54% (inactive),2.74%,–,–
Cc1cccc(NC(=O)CNC(=O)COc2ccc(C(=O)c3ccc(F)cc3)cc2)c1C,26.3% (inactive),8.34%,–,–
O=C(CCSc1nc(-c2ccc3c(c2)OCO3)cc(C(F)(F)F)n1)NCc1ccccc1,-11.3% (inactive),-16.9%,–,–
CCCN1CCC(=NNc2ccc(S(N)(=O)=O)cc2[N+](=O)[O-])CC1,-4.49% (inactive),-0.104%,–,–
COC(=O)c1c(NC(=O)C2CC2)sc2c1CCN(C(C)=O)C2,–,–,–,inactive

# From PubChem BioAssay AID2685 (National Center for Advancing Translational Sciences (NCATS), 2010)
